Laboratory results as given in PubChem BioAssay AID2676 (National Center for Advancing Translational Sciences (NCATS), 2010).
The campaign covered roughly 370,000 compounds. About 1,100 (0.3%) were called active. Inconclusive results (about 1%) are left out. The entries come from a sample that favours actives as a whole. A number with no mark means an inactive call. Calls come from the whole dose curve; as a rule, active = well fitted activation curve with a large enough effect; inconclusive = small, poorly fitted or top-dose-only effect; inactive = flat fitted curve, though single readings scatter.

target: Relaxin receptor 1 (Homo sapiens) (UniProt Q9HBX9); test: qHTS Assay for Agonists of the Relaxin Receptor RXFP1; settings: HEK293T-RXFP1 cAMP TR-FRET, 30 min; series mostly up to 57.5 µM; activation: at the top concentration; note: nearly all actives have a fitted effect of over 60% in size
Sequence (Q9HBX9 whole entry, looked up): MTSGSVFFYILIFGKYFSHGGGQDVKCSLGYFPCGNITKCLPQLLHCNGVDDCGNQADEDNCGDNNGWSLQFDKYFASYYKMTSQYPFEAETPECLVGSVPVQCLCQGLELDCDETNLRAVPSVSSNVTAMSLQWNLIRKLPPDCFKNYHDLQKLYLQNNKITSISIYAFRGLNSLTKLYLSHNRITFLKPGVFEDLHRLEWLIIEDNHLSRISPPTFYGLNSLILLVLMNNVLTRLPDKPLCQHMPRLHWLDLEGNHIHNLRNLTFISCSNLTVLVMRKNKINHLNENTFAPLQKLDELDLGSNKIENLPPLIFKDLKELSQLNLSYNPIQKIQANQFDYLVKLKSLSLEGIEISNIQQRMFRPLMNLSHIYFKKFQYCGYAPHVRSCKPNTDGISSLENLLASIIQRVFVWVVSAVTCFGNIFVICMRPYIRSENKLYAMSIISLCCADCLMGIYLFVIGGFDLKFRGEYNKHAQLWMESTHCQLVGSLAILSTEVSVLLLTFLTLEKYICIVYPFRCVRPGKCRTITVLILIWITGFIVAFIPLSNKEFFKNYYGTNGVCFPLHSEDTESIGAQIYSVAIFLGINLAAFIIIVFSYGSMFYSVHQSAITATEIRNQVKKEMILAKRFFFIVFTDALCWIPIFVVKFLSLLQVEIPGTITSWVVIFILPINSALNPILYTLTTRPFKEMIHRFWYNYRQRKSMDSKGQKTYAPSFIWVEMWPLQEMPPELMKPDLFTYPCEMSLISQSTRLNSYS
Source text: NIH Chemical Genomics Center [NCGC] NIH Molecular Libraries Probe Production Centers Network [MLPCN] MLPCN Grant: R03 MH085705-01A1 Assay Submitter (PI): Alexander Agoulnik NCGC Assay Overview: The relaxin hormone is involved in the variety of biological functions in normal tissues and diseases. The role of relaxin is well-established in female reproduction and parturition, mammary gland and endometrial development, maintenance of myometrial quiescence during pregnancy. Relaxin signaling through its G protein-coupled receptor (GPCR) RXFP1 results in ECM remodeling through regulation of collagen deposition, cell invasiveness, proliferation and overall tissue homeostasis. […] Recombinant human relaxin (rhRlx) is currently being tested in clinical trials as a protective agent in congestive heart failure, in treating severe preeclampsia, and as an anti-fibrotic agent in systemic sclerosis. Upon relaxin binding RXFP1 activation leads to the activation of adenylate cyclase (AC) via Gs. cAMP will activate PKA, which phosphorylates many signaling proteins. Thus, detection of cAMP increase is an easy and reliable indication of relaxin receptor activation. To screen for agonists of the relaxin receptor, a HEK293T cell line stably transfected with RXFP1 was used. RXFP1 activation was assayed by changes in cAMP levels as detected with a time-resolved fluorescence energy transfer (TR-FRET) cAMP detection kit.
NCGC Assay Protocol Summary: This is a cell-based assay for cAMP second messenger response to screen for agonists of the RXFP1 receptor. The assay was conducted in the presence of a PDE4 inhibitor (Ro 20174). The cells were lysed and the cAMP levels were measured with a TR-FRET cAMP kit. Presence of cAMP in the cell lysate disrupts binding between the cryptate-labeled anti-cAMP and d2-labeled cAMP pair, leading to a decrease in the TR-FRET signal. Data were normalized to the controls for basal activity (buffer only) and 100% activity (29 nM porcine relaxin). The EC50 values were determined from concentration-response data modeled with the standard Hill equation 1536-well assay protocol for the HEK293 RXFP1 cAMP assay: (1) Add 3 ul HEK293 RXFP1 cell culture. 2000 cells/well in DMEM/F12, 10% FBS, 1x Pen/Strep (dispensed offline with MultiDrop Combi). (2) Incubate 16-24 hr at 37C, 5% CO2. (3) Add 1 ul 400uM Ro20174 in DPBS, 0.05% BSA, 0.005% Tween 20. (3) Add 23 nl compounds in DMSO solution. Final concentration was 0.5 - 58 uM. (4) Incubate 30 min at 37C, 5% CO2. (5) Add 1 ul cAMP-d2 in lysis buffer (HTRF cAMP HiRange kit, CisBio). (6) Add 1 ul anti-cAMP antibody-cryptate in lysis buffer (HTRF cAMP HiRange kit, CisBio). (7) Incubate 30 min at room temperature. (6) Detect the assay plate in a ViewLux plate reader (PerkinElmer) with Ex=320 nm, Em1=615 nm and Em2=665 nm. Keywords: relaxin, RXFP1, RXFP2, G-protein coupled receptor, cAMP, agonist, high throughput screening, MLSMR, MLSCN, NIH Roadmap, qHTS and NCGC
% is set by controls: 0 for no effect and ±100 for the full control effect; potency is the fitted concentration of half-maximal effect.

| Structure (SMILES) | activation [%] | Potency |
| --- | --- | --- |
| Cc1cnc(NC(=O)Cn2cnc3c2c(=O)n(C)c(=O)n3C)s1 | 15.8 | – |
| O=C(NC1CC(=O)N(c2ccc(F)cc2)C1)c1ccc(S(=O)(=O)N2CCCC2)cc1 (stereo unspecified) | 1.57 | – |
| COc1ccc2c(c1)CCc1c(C(=O)Nc3cc(C)ccc3O)noc1-2 | -4.18 | – |
| COc1ccc(N2CCN(C3=NS(=O)(=O)C(c4cccc(Br)c4)=C3C)CC2)cc1 | -0.541 | – |
| CCCCOc1ccc(CNC(=O)c2ccc3c(c2)N(C)C(=O)C2CCCCN32)cc1 (stereo unspecified) | -0.99 | – |
| COc1ccc(-c2nc3c(c(SCC(=O)Nc4ccc(C(=O)O)cc4)n2)Cc2ccccc2O3)cc1 | 21.7 | – |
| Cc1nn(Cc2ccc(F)cc2)c(C)c1NC(=O)c1cc(CC(C)C)on1 | -1.08 | – |
| O=C(c1ccc2c(c1)N(Cc1ccccc1)C(=O)c1ccccc1S2(=O)=O)N1CCC(Cc2ccccc2)CC1 | 0.856 | – |
| CCCCN1C(=O)c2[nH]nc(-c3ccccc3O)c2C1c1cccc(OCc2ccccc2)c1 (stereo unspecified) | 1.42 | – |
| CN(CC(=O)Nc1ccc(F)c(F)c1F)C(=O)Cn1cnc2c1c(=O)n(C)c(=O)n2C | 9.55 | – |
| COc1ccc(S(=O)(=O)N2CCOCC2)cc1NC(=O)CSc1ncnc2ccccc12 | – | 15.8 µM (active) |
| CCOc1ccc(C(=O)Nc2ccc3nc4c(c(Nc5ccccc5OC)c3c2)CCCC4)cc1 | -0.31 | – |
| COc1cccc(C2C(C(=O)Nc3ccc(C)cc3C)=C(C)Nc3c(C(=O)Nc4ccccc4)cnn32)c1 (stereo unspecified) | -1.61 | – |
| COc1cccc(C(=O)N(Cc2cccc(Cl)c2)Cc2ccco2)c1 | 1.03 | – |
| CCN(C(=O)c1sc2cc(OC)ccc2c1Cl)c1ccccc1 | 1.04 | – |
| COc1cccc(-n2c(=O)c3c(C)c(C(=O)N(C)C)sc3n(Cc3cccc(C)c3)c2=O)c1 | 2.04 | – |
| CCCNc1ncnc2c1c(-c1ccccc1)cn2-c1ccc(OCC)cc1 | 4.06 | – |
| COC(=O)c1ccccc1NC(=O)C(Cc1ccccc1)N1Cc2ccccc2C1=O (stereo unspecified) | 4.06 | – |
| O=C(NCCc1ccccc1)c1cnc2sc(N3CCCC3)nn2c1=O | 8.9 | – |

| Structure (SMILES) | activation [%] | Potency |
| --- | --- | --- |
| COc1ccc(Cn2ccnc2SCC(=O)NCc2ccco2)cc1 | 2.97 | – |
| CC(C)(C)c1ccc(C(=O)NCC(c2ccco2)S(=O)(=O)c2ccc(F)cc2)cc1 (stereo unspecified) | 1.03 | – |
| O=C(c1ccc(C(F)(F)F)cc1)N1CCC(c2nc(-c3ccc(S(=O)(=O)N4CCCC4)cc3)no2)CC1 | -4.31 | – |
| C=Cc1ccc(Cn2c(C(=O)O)c(CNC3CCCC3)c3ccc(C)cc32)cc1 | 0.0544 | – |
| COc1ccc(C)cc1N(C)C(=O)c1c(C)oc2ncnc(N3CCOCC3)c12 | -3.68 | – |
| COc1ccccc1-c1nnc(SCC(N)=O)o1 | 11.1 | – |
| Cc1ccccc1NC(=O)c1cc2c([nH]c1=O)CC(C)(C)CC2=O | 19 | – |
| CCC(Sc1nc2n[nH]c(C)c2c(=N)n1-c1ccccc1Cl)C(=O)N(CC)CC (stereo unspecified) | 3.81 | – |
| CC1=C(C(=O)N2CCN(c3cccc(C(F)(F)F)c3)CC2)C2(CCCCC2)OC1=O | -0.574 | – |
| COc1ccc2oc(-c3ccc(C)c(NC(=O)c4sc5ccccc5c4Cl)c3)nc2c1 | 2.29 | – |
| CCOC(=O)c1c(NC(=O)COc2cc(C)ccc2C(C)C)sc(C)c1C | 2.49 | – |
| COc1ccc(S(=O)(=O)N2CCOCC2)cc1NC(=O)CSc1cc(C)ccc1C | -2 | – |
| COC(=O)c1ccccc1NC(=O)c1ccc(COc2ccccc2Cl)o1 | 2.52 | – |
| Cc1cc(C)cc(NC(=O)Cn2nc(N3CCN(c4ccccc4)CC3)ccc2=O)c1 | 0.0868 | – |
| Cc1c(-c2nsc(NC(=O)c3cccc(Cl)c3)n2)nnn1-c1ccccc1C(F)(F)F | -0.886 | – |
| Cc1ccc2nc3c(cc(C(=O)NC4CCCCC4)c(=N)n3C(C)C)c(=O)n2c1 | 5.26 | – |
| COc1cc(Cl)c(NC(=O)C(NS(=O)(=O)c2cccs2)C(C)C)c(OC)c1 (stereo unspecified) | -2.63 | – |
| O=C(Nc1ccc(Br)cc1)c1cc2nc(-c3ccccc3)cc(-c3ccccc3)n2n1 | 3.76 | – |
| COc1ccc(S(=O)(=O)Nc2cc3c(C(=O)OC(C)C)c(C)oc3c3ccccc23)cc1 | 1.2 | – |

| Structure (SMILES) | activation [%] | Potency |
| --- | --- | --- |
| Cc1cccc(NC(c2cccc(F)c2)c2ccc3ccc(C)nc3c2O)n1 (stereo unspecified) | 1.58 | – |
| O=C(CCn1c(=O)c2sccc2n(Cc2ccc(F)cc2)c1=O)NCc1ccc2c(c1)OCO2 | 13.4 | – |
| CC(C)(C)OC(=O)N1CCC(c2c(C(=O)N3CCN(c4cccc(Cl)c4)CC3)cnn2-c2cccc(Cl)c2)CC1 | 2.09 | – |
| CCOc1cccc(CC(=O)N2CCc3c([nH]c4ccccc34)C2c2ccc(OC)cc2)c1OCC (stereo unspecified) | 4.11 | – |
| COc1ccc(S(=O)(=O)N2CCOCC2)cc1NC(=O)Cc1c(F)cccc1Cl | -0.855 | – |
| COc1cccc(CNC(=O)Cn2c(=O)c3cccn3c3ccc(F)cc32)c1OC | 2.2 | – |
| Cc1ccc(Cl)cc1N(C)C(=O)C1CCCN(c2ncnc3onc(-c4ccc(F)cc4)c23)C1 (stereo unspecified) | 0.553 | – |
| CC(C)(C)c1ccc(OCC(=O)N2CCC(c3nc4ccccc4s3)CC2)cc1 | -0.849 | – |
| CCOc1ccc2oc(=O)cc(CN3CCN(C(=O)c4ccc(F)cc4)CC3)c2c1 | 1.02 | – |
| CCOc1ccc(CCNC(=O)CN(c2ccc(C)cc2)S(=O)(=O)N(C)C)cc1OCC | 2 | – |
| O=C(Cn1c(=O)n(-c2ccc(F)cc2)c(=O)c2sccc21)Nc1cccc(C(F)(F)F)c1 | 0.102 | – |
| CCCCN1CC(c2nc3ccccc3n2CCCCOc2ccc(C)cc2C)CC1=O (stereo unspecified) | -4.27 | – |
| CCOc1ccccc1NC(=O)Cn1c(=O)n(Cc2ccccc2)c(=O)c2c(C)c(C(=O)N(C)C)sc21 | 2.17 | – |
| Cn1c(=O)c2c(ncn2CC(=O)N/N=C/c2cn[nH]c2-c2ccc(F)cc2)n(C)c1=O | – | 14.1 µM (active) |
| CC1=C(c2ccc(F)cc2)S(=O)(=O)N=C1N1CCC(C(=O)NCCc2ccccc2C)CC1 | 2.67 | – |
| O=C(NCCCc1ccccc1)c1ccc2c(c1)sc1nc(-c3ccc(F)cc3)cn12 | -1.38 | – |
| Cc1ccc(-c2nn(CCC(=O)Nc3ccc(OC(F)(F)F)cc3)c(=O)c3ccccc23)cc1 | 6.25 | – |
| COc1ccc(-n2c(SCC(N)=O)nc3c(oc4ccccc43)c2=O)cc1 | 0.504 | – |
